Values without a mark were called inactive. The rule behind the calls is not given here.
The molecules below were run on Aerobactin synthetase IucA (Klebsiella pneumoniae hvKP1) (assay: Biochemical IucA enzyme inhibition primary screen of the Spectrum library (AID 1346200;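 note: 100% = wells without compound and 0% = wells lacking enzyme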)). Conditions: malachite green pyrophosphate, A620, at 8 µM, stronger effect = lower value.

| SMILES | activity remaining [%] |
| --- | --- |
| CC(=O)Nc1ccccc1 | 103 |
| O=c1cc(-c2ccccc2)oc2cccc(O)c12 | 99.1 |
| O=C(O[C@@H]1Cc2c(O)cc(O)cc2O[C@@H]1c1cc(O)c(O)c(O)c1)c1cc(O)c(O)c(O)c1 | 113 |
| COC(=O)CC1C(C)(C)C(OC(C)=O)[C@@H]2[C@@H](OC(C)=O)[C@]34O[C@@]2(O)[C@]1(C)C3CC[C@]1(C)C4=CC(=O)O[C@H]1c1ccoc1 (stereo not given in full) | 124 |
| Cc1cc(-n2c(=O)[nH]c(=O)n(C)c2=O)ccc1Oc1ccc(SC(F)(F)F)cc1 | 109 |
| C[C@]12CCC3c4ccc(O)cc4CCC3C1CC[C@@H]2OC(=O)CCC1CCCC1 (stereo not given in full) | 124 |
| CN1C2CC(OC(=O)[C@H](CO)c3ccccc3)C[C@H]1[C@H]1OC21 (stereo not given in full) | 109 |
| Nc1c(Br)cc(Br)cc1CNC1CCC(O)CC1 (stereo not given) | 93.2 |
| CN[C@@H]1[C@H](O)[C@H](NC)[C@H]2O[C@@]3(O)C(=O)C[C@@H](C)O[C@H]3O[C@@H]2[C@H]1O | 108 |
| O=C(O)CCC(=O)c1ccc(-c2ccccc2)cc1 | 115 |
| COc1ccc(C(=O)CC(=O)O)c2c1C=CC(C)(C)O2 | 108 |
| COC1=CC(=O)C[C@@H](C)[C@]12Oc1c(Cl)c(OC)cc(OC)c1C2=O | 115 |
| O=c1c(O)c(-c2ccc(O)cc2)oc2ccccc12 | 104 |
| C#C[C@]1(O)CCC2C3CCC4=CC(=O)CC[C@@H]4C3CC[C@@]21CC (stereo not given in full) | 123 |
| C[C@]12CCC(=O)C=C1CCC1C2[C@@H](O)C[C@@]2(C)C1CC[C@]2(O)C(=O)COC(=O)CCC(=O)O (stereo not given in full) | 123 |
| Cc1nc(N)cc(C[n+]2csc(CCO)c2C)n1 | 83.3 |
| Cn1c(=O)[nH]c2nc[nH]c2c1=O | 79.5 |
| O=C(O)CN(CC(=O)O)Cc1cc2c(-c3ccccc3C(=O)O)c3cc(CN(CC(=O)O)CC(=O)O)c(=O)cc-3oc2cc1O | 113 |
| O=c1cc(-c2ccc(O)cc2)oc2cc(O[C@@H]3O[C@H](CO)[C@@H](O)[C@H](O)[C@H]3O[C@@H]3OC[C@](O)(CO)[C@H]3O)cc(O)c12 | 103 |
| CC1(C)C2CC[C@]3(C)C(C(=O)C=C4[C@@H]5C[C@@](C)(C(=O)O)CC[C@]5(C)CC[C@]43C)[C@@]2(C)CC[C@@H]1OC(=O)CCC(=O)O (stereo not given in full) | 120 |

| SMILES | activity remaining [%] |
| --- | --- |
| Cc1ccsc1/C=C/C1=NCCCN1C | 123 |
| O=C(Nc1ccccc1)Nc1ccccc1 | 103 |
| O=C(OOC(=O)c1ccccc1)c1ccccc1 | 113 |
| C=C1C2CC[C@@]3(C)[C@H](c4ccoc4)OC(=O)C[C@]13O[C@H]1CC(O)C(C)(C)C(CC(=O)OC)[C@@]21C (stereo not given in full) | 86.1 |
| CC1NC(=O)NC1=O (stereo not given) | 97.3 |
| C[C@H]1[C@H](C)CC[C@]2(C(=O)O)CC[C@]3(C)C(=CCC4[C@@]5(C)C[C@@H](O)[C@H](O)[C@@](C)(CO)C5[C@H](O)C[C@]43C)[C@H]12 (stereo not given in full) | 110 |
| CS(=O)(=O)CCCCN=C=S | 101 |
| CNC[C@@H](O)c1ccc(O)c(O)c1 | 115 |
| Cc1c(Nc2ncccc2C(=O)O)cccc1C(F)(F)F | 117 |
| CCCSc1ccc2nc(NC(=O)OC)[nH]c2c1 | 111 |
| COc1ccccc1OCCNCC(O)COc1cccc2[nH]c3ccccc3c12 (stereo not given) | 120 |
| C=CC(C1=CC(=O)C(OC)=CC1=O)c1ccc(O)cc1 (stereo not given) | 120 |
| CC(=O)O[C@H]1C(=O)[C@@]2(C)C([C@H](OC(=O)c3ccccc3)[C@]3(O)C[C@H](OC(=O)[C@H](O)[C@@H](NC(=O)c4ccccc4)c4ccccc4)C(C)=C1C3(C)C)[C@]1(OC(C)=O)CO[C@@H]1C[C@@H]2O (stereo not given in full) | 90.9 |
| COc1ccc([C@@H](C)C(=O)c2ccc(O)cc2O)cc1 | 118 |
| CC(=O)OCC(=O)[C@@]1(O)CCC2C3CCC4=CC(=O)C=CC4(C)C3[C@@H](O)C[C@@]21C (stereo not given in full) | 81.1 |
| O=C(O)/C=C/C=C/c1ccccc1 | 103 |
| COc1ccc(-c2oc3ccccc3c(=O)c2O)cc1OC | 109 |
| CN1CCOC(c2ccccc2)c2ccccc2C1 (stereo not given) | 110 |
| CC12CCC3c4ccc(OCc5ccccc5)cc4CCC3C1C[C@@H](O)[C@@H]2O (stereo not given in full) | 119 |
| CCC(=O)O[C@H]1[C@H](O[C@@H]2[C@@H](C)[C@H](O[C@H]3C[C@@](C)(OC)[C@@H](O)[C@H](C)O3)[C@@H](C)C(=O)O[C@H](CC)[C@@](C)(O)[C@H](O)[C@@H](C)C(=O)[C@H](C)C[C@@]2(C)O)O[C@H](C)C[C@@H]1N(C)C | 121 |

Reference: PubChem BioAssay
